From PubChem BioAssay (NCATS)
Results filed as inconclusive are left out. Activity calls are given as the source filed them. Unless noted, the call rests on the fitted dose curve; in most records, active means well fitted curve in the direction sought with a large enough effect; inconclusive means small, poorly fitted or top-dose-only effect, or another doubt; inactive means no such curve, though single readings can be large; an effect the other way counts as inactive or inconclusive.

Legend:
[1] = Confirmation and Secondary Assay for Modulators of Hemoglobin Beta Chain Splicing at IVS2 654 locus (AID 910);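 further: per-well total GFP intensity by laser scanning cytometry after 2-day treatment; % of control where 0% means no effect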
Method in brief: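 HeLa cells stably carrying EGFP interrupted by mutant beta-globin IVS2-654 intron (CMV-driven) were treated with compound for 2 days at 37C; corrected splicing was scored as total peak GFP intensity per well (488 nm excitation, 500-520 nm emission).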

[2] = Confirmation and Secondary Assay for Modulators of Hemoglobin Beta Chain Splicing at IVS2 705 locus (AID 930);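 further: HeLa cells stably expressing the EGFP-705 splicing reporter; GFP fluorescence per well restored by corrected splicing of the IVS2-705 intron in EGFP; % of control where 0% means no effect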
Method in brief: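 Per-well GFP, captured at 1 x 8 µm resolution with 488 nm excitation, served as the read-out for HeLa EGFP-705 cells incubated 2 days with test compound versus DMSO.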

[3] = qHTS Assay for Lipid Storage Modulators (AID 1519; calls by dose curve; on activity change, negative = inhibition: on the % scale 0 is the no-effect control and ±100 the full control effect); conditions: Drosophila S3 cells, BODIPY lipid droplet/cell ratio, laser cytometry, cells loaded with oleic acid
Method in brief: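 Cells seeded at 5,000 per well were treated with compounds over a concentration series and loaded with oleic acid (400 uM, as added). Lipid droplet fluorescence (488 nm excitation, 500-530 nm channel) was read by laser-scanning cytometry and normalized to 20 uM Triacsin C.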

[4] = target: ATP-dependent 6-phosphofructokinase (Trypanosoma brucei brucei) (UniProt O15648); test: qHTS Assay to Find Inhibitors of T. brucei phosphofructokinase: hit validation (AID 492961);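 further: luminescence reports ADP formed as PFK phosphorylates fructose-6-phosphate with ATP; on the % scale 0 is the no-effect control and ±100 the full control effect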
Method in brief: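 Percent activity derived from corrected luminescence, normalized between 0x and 1x enzyme controls, then fitted to concentration-response curves. Conditions: 1.25 nM PFK, 0.1 mM ATP, 0.5 mM F6P, 45 min RT.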

[5] = target: Luciferin 4-monooxygenase (Photinus pyralis) (UniProt P08659); test: Biochemical firefly luciferase enzyme assay for NPC (AID 624030);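 further: purified P. pyralis luciferase at 10 nM with luciferin and ATP substrate; 0% = DMSO and -100% = full luciferase inhibition by PTC124 control; nearly all actives have a fitted effect of over 70% in size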
Method in brief: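 Counter-screen for direct inhibition of the luciferase enzyme by approved-drug library compounds, run at 10 nM enzyme in 50 mM Tris acetate (final). Luminescence was read within 5 min of enzyme-buffer addition and normalized to PTC124 versus DMSO (0%).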

[6] = S16 Schwann cell viability assay (CellTiter-Glo assay) (AID 624031);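 further: native untransfected S16 rat Schwann cells; cellular ATP luminescence as a viability measure; plate controls were DMSO-treated cells for no effect and cell-free wells for full effect; nearly all actives have a fitted effect of over 70% in size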
Method in brief: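 Rat S16 Schwann cells without reporter constructs received compound or DMSO for 24 h at 37 °C under 5% CO2. Cellular ATP was then quantified by CellTiter-Glo luminescence, with vehicle wells defined as 0% activity and cell-free wells as reference.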

[7] = S16 Schwann cell PMP22 intronic element firefly luciferase assay (AID 624032);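 further: plate controls were DMSO for no effect and PTC124 positive control mean for full effect; nearly all actives have a fitted effect of over 30% in size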
Method in brief: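 Rat S16 Schwann cells stably carrying a PMP22 intronic element-driven Fluc reporter were seeded overnight, then exposed to compounds for 24 h at 37 °C. Luminescence was normalized to PTC124 (positive control) and DMSO (0% activity).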

[8] = Primary qHTS for inhibitors of SARS-S pseudo-typed particle cell entry (AID 1479145; calls by dose curve; further: potency means the concentration at half of the fitted maximal effect; nearly all actives have a fitted effect of over 45% in size); conditions: outcome: dose series up to 57.1 µM unless noted
[9] = Primary qHTS for inhibitors of MERS-S pseudo-typed particle cell entry (AID 1479149; calls by dose curve; further: on the % scale 0 is the no-effect control and ±100 the full control effect; nearly all actives have a fitted effect of over 60% in size); conditions: outcome: dose series up to 57.1 µM unless noted
[10] = Primary qHTS to identify inhibitors of SARS-CoV-2 cell entry (AID 1645846; calls by dose curve; further: nearly all actives have a fitted effect of over 45% in size); conditions: SARS-CoV-2 pseudovirus cell entry assay, luminescence; activity change, negative = inhibition: at 57.1 µM (top of the series) unless noted
Method in brief: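 HEK293 cells stably expressing human ACE2, pre-treated 1 h with compound, then infected with MLV particles pseudotyped with Wuhan-Hu-1 spike (C-terminal 19-aa truncation). Luciferase luminescence after 48 h at 37 °C, normalised to spike PP and bald PP.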

[11] = NCATS anti-infectives library activity on HEK293 viability as a counter-qHTS vs the C. elegans viability qHTS (AID 1745854); further: potency means the concentration at half of the fitted maximal effect
Method in brief: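 Cytotoxicity counter-screen to a worm viability qHTS: CellTiter-Glo luminescence read 10 min after reagent addition. Compounds (final up to 41.7 uM, a 1:5 dilution series) incubated 24 hr at 37C with 1,500 HEK293 cells per well; digitonin control.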

[12] = NCATS anti-infectives library activity on the primary C. elegans qHTS viability assay (AID 1745855; calls by dose curve; further: potency means the concentration at half of the fitted maximal effect)
Method in brief: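 GFP read-out by 488 nm laser cytometry at day 0, 3 and 7, gated on object perimeter, area and peak intensity, scored viability of PE254-GFP-FLuc worms exposed to compound in S medium with bacterial capsules at 21 °C.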

[13] = target: Glutathione peroxidase 1 (Homo sapiens) (UniProt P07203); test: Primary qHTS Assay for Inhibitors of Recombinant Selenoprotein Glutathione Peroxidase 1 (GPX1) (AID 1845191); further: nearly all actives have a fitted effect of over 65% in size
Method in brief: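 GPX1 10 nM, GR 100 nM, GSH 1 mM, NADPH 0.5 mM, CHP 0.5 mM (final). 30-min cpd preincubation, RT. Ex340/Em450 read t=0, t=15 min.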

[14] = target: Phospholipid hydroperoxide glutathione peroxidase GPX4 (Homo sapiens) (UniProt P36969); test: Primary qHTS Assay for Inhibitors of Recombinant Selenoprotein Glutathione Peroxidase 4 (GPX4) (AID 1845192); further: nearly all actives have a fitted effect of over 65% in size
Method in brief: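 qHTS, GR-coupled: GPX4 200 nM + cpd 30 min RT → GSH 1 mM, NADPH 0.5 mM, GR 100 nM → CHP 0.5 mM start; fluor 340/450 at t0 and t15 min; no-enzyme wells as control.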

[15] = qHTS profiling for inhibitors of Plasmodium falciparum proliferation (AID 504749); further: nearly all actives have a fitted effect of over 60% in size; further: potency means the concentration at half of the fitted maximal effect;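 on activity, negative = inhibition: 0% = DMSO vehicle and full inhibition = artemisinin control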; conditions: P. falciparum in erythrocytes, SYBR Green DNA, 72 h, at 28.7 µM (top of the series)
Method in brief: (§1)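 Quantitative HTS: compounds pinned into medium, infected erythrocytes added (0.3% parasitemia, 2.5% hematocrit), 72 h culture at 37 C under 5% CO2. Saponin/Triton lysis with SYBR Green I, overnight RT, then fluorescence read.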

7G8 = test: as above; conditions: P. falciparum in erythrocytes, SYBR Green DNA, 72 h; series mostly up to 12.8 µM
Method in brief: as §1

AA1029 = test: as above; conditions: P. falciparum in erythrocytes, SYBR Green DNA, 72 h; series mostly up to 28.7 µM
Method in brief: as §1

AS120 = test: as above; conditions: P. falciparum in erythrocytes, SYBR Green DNA, 72 h; series mostly up to 28.7 µM
Method in brief: as §1

ATS95 = test: as above; conditions: P. falciparum in erythrocytes, SYBR Green DNA, 72 h; series mostly up to 28.7 µM
Method in brief: as §1

C2A = test: as above; conditions: P. falciparum in erythrocytes, SYBR Green DNA, 72 h; series mostly up to 28.7 µM
Method in brief: as §1

CP185 = test: as above; conditions: P. falciparum in erythrocytes, SYBR Green DNA, 72 h; series mostly up to 28.7 µM
Method in brief: as §1

CP192 = test: as above; conditions: P. falciparum in erythrocytes, SYBR Green DNA, 72 h; series mostly up to 28.7 µM
Method in brief: as §1

CP201 = test: as above; conditions: P. falciparum in erythrocytes, SYBR Green DNA, 72 h; series mostly up to 28.7 µM
Method in brief: as §1

CP203 = test: as above; conditions: P. falciparum in erythrocytes, SYBR Green DNA, 72 h; series mostly up to 28.7 µM
Method in brief: as §1

CP211 = test: as above; conditions: P. falciparum in erythrocytes, SYBR Green DNA, 72 h; series mostly up to 28.7 µM
Method in brief: as §1

CP215 = test: as above; conditions: P. falciparum in erythrocytes, SYBR Green DNA, 72 h; series mostly up to 28.7 µM
Method in brief: as §1

CP217 = test: as above; conditions: P. falciparum in erythrocytes, SYBR Green DNA, 72 h; series mostly up to 28.7 µM
Method in brief: as §1

CP238 = test: as above; conditions: P. falciparum in erythrocytes, SYBR Green DNA, 72 h; series mostly up to 28.7 µM
Method in brief: as §1

CP247 = test: as above; conditions: P. falciparum in erythrocytes, SYBR Green DNA, 72 h; series mostly up to 28.7 µM
Method in brief: as §1

CP250 = test: as above; conditions: P. falciparum in erythrocytes, SYBR Green DNA, 72 h; series mostly up to 12.8 µM
Method in brief: as §1

CP252 = test: as above; conditions: P. falciparum in erythrocytes, SYBR Green DNA, 72 h; series mostly up to 12.8 µM
Method in brief: as §1

CP256 = test: as above; conditions: P. falciparum in erythrocytes, SYBR Green DNA, 72 h; series mostly up to 28.7 µM
Method in brief: as §1

CP262 = test: as above; conditions: P. falciparum in erythrocytes, SYBR Green DNA, 72 h; series mostly up to 28.7 µM
Method in brief: as §1

CP268 = test: as above; conditions: P. falciparum in erythrocytes, SYBR Green DNA, 72 h; series mostly up to 28.7 µM
Method in brief: as §1

CP269 = test: as above; conditions: P. falciparum in erythrocytes, SYBR Green DNA, 72 h; series mostly up to 28.7 µM
Method in brief: as §1

CP286 = test: as above; conditions: P. falciparum in erythrocytes, SYBR Green DNA, 72 h; series mostly up to 28.7 µM
Method in brief: as §1

CP291 = test: as above; conditions: P. falciparum in erythrocytes, SYBR Green DNA, 72 h; series mostly up to 28.7 µM
Method in brief: as §1

CP297 = test: as above; conditions: P. falciparum in erythrocytes, SYBR Green DNA, 72 h; series mostly up to 28.7 µM
Method in brief: as §1

CP305 = test: as above; conditions: P. falciparum in erythrocytes, SYBR Green DNA, 72 h; series mostly up to 28.7 µM
Method in brief: as §1

CP315 = test: as above; conditions: P. falciparum in erythrocytes, SYBR Green DNA, 72 h; series mostly up to 28.7 µM
Method in brief: as §1

CP325 = test: as above; conditions: P. falciparum in erythrocytes, SYBR Green DNA, 72 h; series mostly up to 28.7 µM
Method in brief: as §1

CP329 = test: as above; conditions: P. falciparum in erythrocytes, SYBR Green DNA, 72 h; series mostly up to 28.7 µM
Method in brief: as §1

DIV17 = test: as above; conditions: P. falciparum in erythrocytes, SYBR Green DNA, 72 h; series mostly up to 28.7 µM
Method in brief: as §1

DIV30 = test: as above; conditions: P. falciparum in erythrocytes, SYBR Green DNA, 72 h; series mostly up to 28.7 µM
Method in brief: as §1

Dd2 = test: as above; conditions: P. falciparum in erythrocytes, SYBR Green DNA, 72 h; series mostly up to 28.7 µM
Method in brief: as §1

FAB9 = test: as above; conditions: P. falciparum in erythrocytes, SYBR Green DNA, 72 h; series mostly up to 28.7 µM
Method in brief: as §1

HB3 = test: as above; conditions: P. falciparum in erythrocytes, SYBR Green DNA, 72 h; series mostly up to 28.7 µM
Method in brief: as §1

ICS = test: as above; conditions: P. falciparum in erythrocytes, SYBR Green DNA, 72 h; series mostly up to 28.7 µM
Method in brief: as §1

JCK = test: as above; conditions: P. falciparum in erythrocytes, SYBR Green DNA, 72 h; series mostly up to 28.7 µM
Method in brief: as §1

N140 = test: as above; conditions: P. falciparum in erythrocytes, SYBR Green DNA, 72 h; series mostly up to 28.7 µM
Method in brief: as §1

P93_24 = test: as above; conditions: P. falciparum in erythrocytes, SYBR Green DNA, 72 h; series mostly up to 28.7 µM
Method in brief: as §1

P94_40 = test: as above; conditions: P. falciparum in erythrocytes, SYBR Green DNA, 72 h; series mostly up to 28.7 µM
Method in brief: as §1

PC15 = test: as above; conditions: P. falciparum in erythrocytes, SYBR Green DNA, 72 h; series mostly up to 28.7 µM
Method in brief: as §1

SC27B = test: as above; conditions: P. falciparum in erythrocytes, SYBR Green DNA, 72 h; series mostly up to 28.7 µM
Method in brief: as §1

TAB113 = test: as above; conditions: P. falciparum in erythrocytes, SYBR Green DNA, 72 h; series mostly up to 28.7 µM
Method in brief: as §1

W2 = test: as above; conditions: P. falciparum in erythrocytes, SYBR Green DNA, 72 h; series mostly up to 12.8 µM
Method in brief: as §1

Chain of Phospholipid hydroperoxide glutathione peroxidase GPX4 (Homo sapiens) (P36969 whole entry, looked up): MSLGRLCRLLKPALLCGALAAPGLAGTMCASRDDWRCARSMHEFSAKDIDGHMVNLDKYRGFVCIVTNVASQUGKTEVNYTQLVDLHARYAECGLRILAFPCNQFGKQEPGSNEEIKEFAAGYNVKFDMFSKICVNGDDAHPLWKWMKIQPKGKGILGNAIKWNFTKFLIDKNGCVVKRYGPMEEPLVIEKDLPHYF
Chain of Glutathione peroxidase 1 (Homo sapiens) (P07203 whole entry, looked up): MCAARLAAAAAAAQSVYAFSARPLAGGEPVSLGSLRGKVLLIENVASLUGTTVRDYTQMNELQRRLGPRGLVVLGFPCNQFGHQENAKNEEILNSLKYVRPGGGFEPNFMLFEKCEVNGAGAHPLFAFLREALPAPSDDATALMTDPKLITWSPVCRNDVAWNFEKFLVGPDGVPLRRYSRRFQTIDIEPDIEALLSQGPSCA
Chain of ATP-dependent 6-phosphofructokinase (Trypanosoma brucei brucei) (O15648 whole entry, looked up): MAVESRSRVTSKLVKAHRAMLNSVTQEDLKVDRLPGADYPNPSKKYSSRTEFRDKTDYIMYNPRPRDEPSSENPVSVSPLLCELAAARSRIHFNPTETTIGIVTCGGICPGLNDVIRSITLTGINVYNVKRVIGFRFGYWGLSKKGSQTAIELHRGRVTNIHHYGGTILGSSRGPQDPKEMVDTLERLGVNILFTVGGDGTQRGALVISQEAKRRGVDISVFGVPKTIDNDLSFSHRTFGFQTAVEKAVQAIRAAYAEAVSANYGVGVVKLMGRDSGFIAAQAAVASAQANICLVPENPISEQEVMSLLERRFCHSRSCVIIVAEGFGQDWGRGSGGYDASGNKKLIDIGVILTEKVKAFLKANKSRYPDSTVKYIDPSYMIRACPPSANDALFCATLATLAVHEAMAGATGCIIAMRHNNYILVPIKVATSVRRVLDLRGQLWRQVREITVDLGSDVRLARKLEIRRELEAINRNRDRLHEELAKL
Chain of Luciferin 4-monooxygenase (Photinus pyralis) (P08659 whole entry, looked up): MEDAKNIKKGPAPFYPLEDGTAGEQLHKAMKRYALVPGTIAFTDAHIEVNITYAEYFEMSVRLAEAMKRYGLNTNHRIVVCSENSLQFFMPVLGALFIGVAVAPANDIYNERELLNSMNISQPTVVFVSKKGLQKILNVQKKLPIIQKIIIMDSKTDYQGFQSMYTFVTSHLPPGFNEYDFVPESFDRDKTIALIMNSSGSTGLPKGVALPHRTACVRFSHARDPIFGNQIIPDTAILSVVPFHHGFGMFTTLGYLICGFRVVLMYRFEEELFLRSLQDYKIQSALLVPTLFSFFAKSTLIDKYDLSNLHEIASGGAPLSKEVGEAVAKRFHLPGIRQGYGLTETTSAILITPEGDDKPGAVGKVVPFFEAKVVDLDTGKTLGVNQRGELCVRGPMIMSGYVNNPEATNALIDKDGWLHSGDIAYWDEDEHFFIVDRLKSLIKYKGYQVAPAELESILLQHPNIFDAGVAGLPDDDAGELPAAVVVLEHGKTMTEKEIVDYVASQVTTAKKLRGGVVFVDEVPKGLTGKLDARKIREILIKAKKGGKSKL

CC(=O)OC1C[C@H](O[C@@H]2C(O)C[C@H](O[C@@H]3C(O)C[C@@H](OC4CC[C@]5(C)C(CCC6C5CC(O)[C@@]5(C)C(C7=CC(=O)OC7)CC[C@@]65O)C4)OC3C)OC2C)O[C@H](C)[C@H]1O[C@H]1OC(CO)C(O)C(O)C1O (some centres undefined)
inactive: Potency [1] | Potency [2] | activity change, negative = inhibition ([3]; at 57.5 µM (top of the series)) 1.49% | Potency [4] | Potency [5] | Potency [6] | Potency [7] | Potency [9] | Potency [13] | Potency [14] | activity, negative = inhibition ([15]; parasite line A) -17.9% | activity, negative = inhibition ([15]; parasite line B) 17.8% | Potency (AA1029) | Potency (AS120) | Potency (ATS95) | Potency (C2A) | Potency (CP185) | Potency (CP192) | Potency (CP201) | Potency (CP203) | Potency (CP211) | Potency (CP215) | Potency (CP217) | Potency (CP238) | Potency (CP247) | Potency (CP250) | Potency (CP252) | Potency (CP256) | Potency (CP262) | Potency (CP268) | Potency (CP269) | Potency (CP286) | Potency (CP291) | Potency (CP297) | Potency (CP305) | Potency (CP315) | Potency (CP325) | Potency (CP329) | Potency (DIV30) | Potency (Dd2) | Potency (FAB9) | Potency (JCK) | Potency (N140) | Potency (P94_40) | Potency (SC27B) | Potency (TAB113)
-96.3%: activity change, negative = inhibition [10]
24.4%: max response ([3]; measured here: lipid channel max response)
20.6%: max response ([3]; measured here: cell count channel max response)
active: Potency [8] 0.794 µM | Potency [11] 0.199 µM | Potency [12] 8.16 µM | Potency (7G8) 8.91 µM | Potency (DIV17) 13.5 µM | Potency (HB3) 12.6 µM | Potency (ICS) 5.62 µM | Potency (P93_24) 12.6 µM | Potency (PC15) 5.01 µM | Potency (W2) 13.5 µM
